Drawing on PubChem BioAssay AID1645858 (Buhrlage Lab, Dana-Farber Cancer Institute and Novartis …, 2021), this text covers inhibition for 74 molecules.

Out of some 47,000 compounds screened, about 330 (0.7%) were called active. Cut-off read from the data, not from the text of the source: active = inhibition above about 30%; inactive = the rest. This excerpt belongs to a sample that is enriched for actives.

The target in the assay is OTU domain-containing protein 3 (Homo sapiens) (UniProt Q5T2D3). Briefly: inhibitors of human OTUD3 deubiquitinase (AID 1645858). Conditions: purified OTUD3, Ub-rhodamine fluorescence, 2 h; at 25 µM; stronger effect = higher value.
Sequence of OTU domain-containing protein 3 (Homo sapiens) (Q5T2D3 whole entry, looked up, the tested form may be a part): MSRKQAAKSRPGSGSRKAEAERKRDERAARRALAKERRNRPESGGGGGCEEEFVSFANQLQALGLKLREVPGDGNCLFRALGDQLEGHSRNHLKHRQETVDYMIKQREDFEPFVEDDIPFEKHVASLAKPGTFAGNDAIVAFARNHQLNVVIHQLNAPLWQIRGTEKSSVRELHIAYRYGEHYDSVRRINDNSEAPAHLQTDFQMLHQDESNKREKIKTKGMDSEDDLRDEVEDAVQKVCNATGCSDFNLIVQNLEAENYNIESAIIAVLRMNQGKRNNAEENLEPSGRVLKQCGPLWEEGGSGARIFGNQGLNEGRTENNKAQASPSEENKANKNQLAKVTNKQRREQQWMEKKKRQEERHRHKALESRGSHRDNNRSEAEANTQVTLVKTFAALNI
For the molecule `COc1cccc(-n2c(=O)c(C(=O)NC(C)c3ccccc3)c(O)c3cccnc32)c1` (centres undefined), the inhibition (usually the relative decrease from the control value, in per cent) was 1.53% (inactive).

Regarding `Cc1cc(O)c(=O)cc2c1C[C@H]1CC(C)(C)/C=C/C[C@@]3(C)Oc4cc(=O)c(O)cc(C)c4C[C@@H]3C[C@H](O)[C@]1(C)O2`, the inhibition was 33.2% (active).

As to `Cc1nc2n(n1)CCN(C(=O)c1cc(-c3cccs3)[nH]n1)C2`, the inhibition is 0.034% (inactive).

Take `CCOc1ccccc1Oc1nnnn1-c1ccccc1`: the inhibition was 23% (inactive).

Take `Cc1ccc(Sc2c(C)[nH]n(-c3ccccc3)c2=O)cc1`: the inhibition is 7.8% (inactive).

Regarding `O=C(Cc1cc(=O)oc2cc(O)ccc12)N1CC[C@@]2(O)CCCC[C@H]2C1`, the inhibition is 1.08% (inactive).

As for `CC(C)CNC(=O)C1CCN(c2cncnc2N2CCOCC2)CC1`, the inhibition was 0.599% (inactive).

Regarding `CCC(=O)N(C)CCc1noc(-c2[nH]c3ccc(C)cc3c2C)n1`, the inhibition is -11.5% (inactive).

Consider `Clc1ccc2[nH]c3c(ccc4c5cc(Cl)ccc5[nH]c43)c2c1`, for which the inhibition was 3.62% (inactive).

Take `CCCNc1c(NC(=O)C2CC(=O)N(c3ccccc3)C2)c(=O)oc2ccccc12` (centres undefined): the inhibition is 21.6% (inactive).

In the case of `Cc1nccc(N2CCC(Cc3cncc(-c4cnc(C)n4C)n3)C2)n1` (centres undefined), the inhibition was 3.33% (inactive).

For the molecule `O=C(CSc1nnc(-c2ccncc2)n1Cc1ccccc1)Nc1cccc(Cl)c1`, the inhibition is -10.3% (inactive).

For the molecule `Cc1occc1C(=O)Nc1cc(-c2ccc(F)cc2)nn1C`, the inhibition was -0.358% (inactive).

`CC(C)=CCC/C(C)=C\Cc1c(O)cc(C)c(C=O)c1O`: the inhibition is -3.19% (inactive).

`Clc1cc2nc(N3CCN(c4ccccn4)CC3)c3nncn3c2cc1Cl`: the inhibition was 44.6% (active).

For the molecule `CCN1C[C@@]23CN(C(=O)c4cccc(Cl)c4)C[C@@H](C[C@@H]2S1(=O)=O)O3`, the inhibition was 11.4% (inactive).

On to `Cc1ccc(S(=O)(=O)c2cn(CC(=O)NC3CCCC3)c3nc(C)ccc3c2=O)cc1`, for which the inhibition is -8.29% (inactive).

With `O=C1CCCN1Cc1ncn2c1CN(Cc1cccnc1)CCC2`, the inhibition was -1.01% (inactive).

`O=C(NC(C(=O)N1CCCc2ccccc21)c1ccccc1)c1cnccn1` (centres undefined): the inhibition is 14.1% (inactive).

Regarding `CC(C)Nc1ncnc2c1c(C(=O)N1CCCC1)c1ccccn12`, the inhibition was -56.8% (inactive).

As to `O=C(CSC1=NC2(CCCCC2)Nc2ccccc21)Nc1cccc(F)c1`, the inhibition is -11.6% (inactive).

For the molecule `CN1CCN(c2nc3c(s2)CN(C(=O)c2ccnn2C)CC3)CC1`, the inhibition is -25.7% (inactive).

Consider `Cc1ccccc1S(=O)(=O)NCc1nc2cccnc2n1C1CC1`, for which the inhibition was -1.25% (inactive).

For the molecule `Cc1nnc(OCC(=O)Nc2ccc(OC(F)(F)F)cc2)c2ccccc12`, the inhibition was 35.8% (active).

Consider `CCn1c(CNC(=O)c2ccco2)nnc1SCC(=O)Nc1ccc(C)cc1`, for which the inhibition was 0.297% (inactive).

On to `Cc1cccc(-c2nnc(-c3cccc(S(=O)(=O)N4CCCC4)c3)o2)c1`, for which the inhibition was 10.7% (inactive).

In the case of `COC(=O)c1ccc(NC(=O)CSc2nnc(C(C)Oc3ccccc3)n2C)cc1` (centres undefined), the inhibition is -2.47% (inactive).

Consider `Cc1nc(-c2ncc[nH]2)cc(C2CCCCN2S(=O)(=O)N(C)C)n1` (centres undefined), for which the inhibition was -4.61% (inactive).

Consider `Cc1cc(S(=O)(=O)N2CC=C(c3c(C)[nH]c4ccccc34)CC2)ccc1F`, for which the inhibition was -29.4% (inactive).

Regarding `Cc1c(Cl)ccc2sc(N(Cc3ccncc3)C(=O)c3ccco3)nc12`, the inhibition was -4.28% (inactive).

Consider `c1cc(CNCc2ccc3c(c2)OCO3)ccn1`, for which the inhibition is 0.0568% (inactive).

Take `CCN1C(=O)COc2cc(-c3noc(C(=O)N4CCN(c5ccccc5)CC4)n3)ccc21`: the inhibition was 5.26% (inactive).

On to `C=C1CCC2[C@](C)(CCC[C@]2(C)C(=O)OC)[C@H]1CCc1ccoc1C[N+](C)(C)Cc1ccccc1` (some centres undefined), for which the inhibition was 22.7% (inactive).

Turning to `Cn1cc(C2CCCN2C(=O)c2ccc(-n3cccn3)nc2)cn1` (centres undefined), the inhibition was -5.62% (inactive).

On to `COCCN(C(=O)CCC(=O)Nc1ccccn1)C(C(=O)NCC1CCCO1)c1ccc(C)cc1` (centres undefined), for which the inhibition is 12.3% (inactive).

On to `CCN1CCC(n2c(C(F)(F)F)nc3c(OC)cccc32)CC1`, for which the inhibition was 5.17% (inactive).

Regarding `COc1cccc(-c2ocnc2C(=O)NCc2ccc(OC)c(OC)c2)c1`, the inhibition was -12.9% (inactive).

Turning to `CC(Oc1ccccc1)C(=O)Nc1ccc(-c2cn3cccnc3n2)cc1` (centres undefined), the inhibition is 4.02% (inactive).

On to `CC(C)N1C(=O)Cc2ccccc2C1C(=O)NCc1ccccc1F` (centres undefined), for which the inhibition was 2.54% (inactive).

On to `COc1ccc(-c2[nH]c3ccccc3c2SCCNC(=O)c2ccc(S(=O)(=O)N3CCOCC3)cc2)cc1`, for which the inhibition was 11.6% (inactive).

Take `Cc1ccc(S(=O)(=O)N2C[C@H]3NC(=O)c4ccccc4C(=O)[C@@]3(C)C2)cc1`: the inhibition was -3.74% (inactive).

Turning to `O=C(Nc1nnc(-c2cccc([N+](=O)[O-])c2)o1)C1CCN(S(=O)(=O)c2ccc3c(c2)CCC3)CC1`, the inhibition is 30.3% (active).

As for `O=C(Cn1cccc1-c1nnc(C2CC2)o1)NC1CCCCC1`, the inhibition is -15.9% (inactive).

`CC(=O)c1sc(NC(=O)c2ccc(S(=O)(=O)N3CC(C)CC(C)C3)cc2)nc1C` (centres undefined): the inhibition was 4.19% (inactive).

Consider `CCC(=O)Nc1nc2cc(NC(=O)c3ccc(OC)cc3)ccc2s1`, for which the inhibition was 17.4% (inactive).

For `O=C(c1cc2ccc(F)cc2[nH]1)N1CCOCC(Cc2ccncn2)C1` (centres undefined), the inhibition is -7.16% (inactive).

As to `CC(C)C(NS(=O)(=O)c1ccccc1)C(=O)OCC(=O)Nc1cc([N+](=O)[O-])ccc1F` (centres undefined), the inhibition is 6.16% (inactive).

Turning to `Cc1noc(-c2cccn(Cc3cc(F)ccc3F)c2=O)n1`, the inhibition is 5.03% (inactive).

Consider `CCc1cc(C(=O)NCc2ccccc2)nc2ccnn12`, for which the inhibition was -0.736% (inactive).

Take `O=C(Cn1cnc2ccccc21)N1CC(c2nc(-c3ccncc3)no2)C1`: the inhibition is -2.15% (inactive).

As for `CC(=O)c1ccc(NC(=O)CSc2ncnc3c2cnn3-c2ccc(C)cc2C)cc1`, the inhibition is -0.915% (inactive).

For `O=C(NC1CCN(Cc2ccccc2)CC1)c1cc2cn(C3CC3)cc2s1`, the inhibition was -34.6% (inactive).

Take `O=C(Nc1ccc(Cl)c(Cl)c1)C1C2C=CC3(O2)C1C(=O)N(CCCN1CCN(Cc2ccccc2)CC1)C3C(=O)NC1CCCCC1` (centres undefined): the inhibition was -13.9% (inactive).

Turning to `CCNC(=O)CCc1nc2c(C)nn(-c3ccccc3)c2n(CC)c1=O`, the inhibition is 9.41% (inactive).

Turning to `CCN(CC)S(=O)(=O)c1ccc(C(=O)Nc2sc(C)c(C)c2C(N)=O)cc1`, the inhibition was -4.61% (inactive).

In the case of `CC(C)=CCc1cc(O)ccc1O`, the inhibition was -3.32% (inactive).

Take `O=C(NCc1ccc(F)cc1)C1CCc2nc(N3CCCCC3)ncc2C1` (centres undefined): the inhibition is 1.53% (inactive).

For the molecule `Cc1cnc2nc3c(cc2c1)CN(S(=O)(=O)c1cc(F)ccc1C)CC3`, the inhibition is -230% (inactive).

In the case of `Cc1ccc(S(=O)(=O)N2CCC3(CC2)OC(C(=O)NCC(C)C)Cn2ccnc23)cc1` (centres undefined), the inhibition is -3.62% (inactive).

On to `Cc1ccc(C(=O)N2C[C@H]3NC(=O)c4ccccc4C(=O)[C@@]3(C)C2)cc1`, for which the inhibition is -0.0157% (inactive).

As for `FC(F)(F)c1cc(N2CCCCC2)nc(-c2ccccn2)n1`, the inhibition is -3.6% (inactive).

Turning to `CN1C[C@H]2CCN(S(=O)(=O)c3ccc(OC(F)(F)F)cc3)C[C@H]21`, the inhibition was 5.38% (inactive).

With `O=C(COc1cccc2ccc(N3CCC(Cc4ccccc4)CC3)nc12)Nc1cccc(F)c1`, the inhibition was 21.8% (inactive).

As for `CN1CCN(c2ccc3nnc(CCC(=O)NC4CCN(Cc5ccccc5)CC4)n3n2)CC1`, the inhibition was 5.05% (inactive).

In the case of `C[C@@H]1CC[C@H]2C(CN3CCCC(C)(C)C3)C(=O)O[C@]23[C@H]1CC[C@@]1(C)O[C@@H]31` (some centres undefined), the inhibition is -0.238% (inactive).

Take `Cc1coc2c(C)c3oc(=O)c(CC(=O)N4CC[C@@]5(O)CCCC[C@H]5C4)c(C)c3cc12`: the inhibition is -9.33% (inactive).

Take `CCCc1cc(=O)[nH]c2nnc(SCC(=O)N(CC)CC)n12`: the inhibition was -0.85% (inactive).

With `COc1ccccc1N1CCN(C(=O)CSCc2ccccc2C)CC1`, the inhibition was -10.5% (inactive).

For the molecule `Cc1ccc(S(=O)(=O)NCCc2nnc3ccc(SCC(=O)NCc4ccc5c(c4)OCO5)nn23)cc1`, the inhibition was 11.1% (inactive).

As for `O=C(Cc1c[nH]c2ccccc12)NC1(c2nc(-c3ccncc3)no2)CCCCC1`, the inhibition is -15.9% (inactive).

Consider `O=C(O)CC1(CC(=O)Nc2ccc(Oc3ccccc3)cc2)CCCC1`, for which the inhibition is 15.9% (inactive).

Regarding `COc1ccccc1C(=O)Nc1ccc(N(c2ccccc2)C(C)C)cc1`, the inhibition is 2.72% (inactive).

For the molecule `O=C1C(O)=C(c2ccc(O)c(O)c2)C(=O)C(O)=C1c1ccccc1`, the inhibition is 73.3% (active).

As for `CCCCCCSc1ncnc2c1sc1nc(-c3ccccc3)c3c(c12)CC(C)(C)OC3`, the inhibition was -6.83% (inactive).
